According to the supplement of paper PMC12067926:
A number with no mark means an inactive call.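 Rule for the calls: active = growth AUC significantly below the DMSO wells by Dunnett test; inactive = the rest.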

Experiments:
Assay in all cases: relative growth (AUC of 72 h growth curve relative to DMSO control, dAUC) (ratio); higher = more growth (less inhibition), active = hit call of the paper
Settings in all cases: 20 µM
[1] = tested on: Aeromonas 1 (Aeromonas sp. AE235)
In short: (§1)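 Each chemical was tested at 20 µM (1% DMSO) in 96-well plates seeded with a 1:100 dilution of cultures grown to carrying capacity in Luria–Bertani medium. These were isolates from Icelandic stream sediments and Silwood Park soil, as well as whole sediment communities. A plate reader took A600 readings hourly over 72 h, and three biological replicates were averaged. Relative growth (dAUC) is the spline-integrated area under the growth curve relative to the mean of the DMSO controls.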

[2] = tested on: Aeromonas 2 (Aeromonas sobria)
In short: as §1

[3] = tested on: Aeromonas 3 (Aeromonas popoffii)
In short: as §1

[4] = tested on: Argrobacterium 1 (Agrobacterium sp.)
In short: as §1

[5] = tested on: Arthrobacter 1 (Arthrobacter humicola)
In short: as §1

[6] = tested on: Arthrobacter 2 (Arthrobacter humicola)
In short: as §1

[7] = tested on: Arthrobacter 3 (Arthrobacter sp.)
In short: as §1

Community 4 = tested on: Community 4
In short: as §1

Community 6 = tested on: Community 6
In short: as §1

Row | SMILES | relative growth [1] | relative growth [2] | relative growth [3] | relative growth [4] | relative growth [5] | relative growth [6] | relative growth [7] | relative growth (Community 4) | relative growth (Community 6)
1 | COC(=O)N(C(=O)N1CO[C@@]2(C(=O)OC)Cc3cc(Cl)ccc3C2=N1)c1ccc(OC(F)(F)F)cc1 | 0.96 | 0.963 | 0.971 | 1.03 | 1 | 0.972 | 1.02 | 1.03 | 0.974
2 | CNC(=O)CSP(=S)(OC)OC | 0.944 | 0.984 | 0.967 | 1.02 | 1.04 | 0.992 | 0.978 | 0.765 | 0.957
3 | CC(C)OC(=O)Nc1cccc(Cl)c1 | 0.932 | 0.969 | 1.05 | 0.93 | 0.95 | 1 | 0.964 | 1.11 | 1.13
4 | Cc1cc(C2CC2)nc(Nc2ccccc2)n1 | 1.01 | 0.948 | 1.05 | 0.93 | 0.989 | 0.898 | 0.542 (active) | 0.978 | 1
5 | O=C(Nc1ccc(F)cc1F)c1cccnc1Oc1cccc(C(F)(F)F)c1 | 1.03 | 0.98 | 1.01 | 1.02 | 1.06 | 1 | 1.07 | 1.08 | 0.987
6 | Oc1ccc(Cl)cc1Cc1cc(Cl)ccc1O | 0.522 (active) | 0.00195 (active) | 0.275 (active) | 0.959 | 0.00578 (active) | 0.00499 (active) | 0.011 (active) | 0.664 | 0.496 (active)
7 | O=C(O)CNCP(=O)(O)O | 0.998 | 1 | 1.03 | 1.01 | 0.952 | 1.04 | 1.04 | 1.03 | 1.07
8 | CCc1cnc(C2=NC(C)(C(C)C)C(=O)N2)c(C(=O)O)c1 (stereo not drawn) | 0.969 | 0.981 | 1 | 0.95 | 0.895 | 0.959 | 0.932 | 1.03 | 1.04
9 | COc1ncc(F)c2nc(S(=O)(=O)Nc3c(F)cccc3F)nn12 | 1.06 | 1.02 | 1.07 | 0.953 | 1.03 | 1.11 | 1.03 | 1.05 | 1.05
10 | CC(C)NC(=O)N1CC(=O)N(c2cc(Cl)cc(Cl)c2)C1=O | 0.998 | 0.934 | 1.01 | 0.984 | 1.06 | 0.957 | 0.841 | 0.925 | 0.969
11 | COP(=S)(OC)Oc1nc(Cl)c(Cl)cc1Cl | 1.04 | 1.02 | 1.01 | 1.05 | 0.769 | 0.312 (active) | 0.646 (active) | 0.867 | 0.987
12 | CC(C)N(C(=O)COc1nnc(C(F)(F)F)s1)c1ccc(F)cc1 | 1.04 | 0.994 | 0.973 | 1.02 | 1.05 | 0.894 | 1.02 | 1.04 | 0.92
13 | Cc1nnc(-c2ccccc2)c(=O)n1N | 0.991 | 0.975 | 0.993 | 1.03 | 0.986 | 0.946 | 1.04 | 0.882 | 0.909
14 | CCCC1COC(Cn2cncn2)(c2ccc(Cl)cc2Cl)O1 (stereo not drawn) | 0.966 | 0.949 | 0.971 | 0.999 | 0.991 | 0.797 | 0.751 | 0.89 | 0.917
15 | CC1COC(Cn2cncn2)(c2ccc(Oc3ccc(Cl)cc3)cc2Cl)O1 (stereo not drawn) | 1.08 | 1.03 | 1.02 | 1.04 | 0.741 | 0.223 (active) | 0.348 (active) | 1.2 | 1.06
16 | ClC1C(Cl)C(Cl)C(Cl)C(Cl)C1Cl (stereo not drawn) | 1.02 | 0.964 | 0.994 | 1 | 1.04 | 0.837 | 0.909 | 0.976 | 0.931
17 | Cc1cc(C)c(C2=C(OC(=O)CC(C)(C)C)C3(CCCC3)OC2=O)c(C)c1 | 1.09 | 0.978 | 1.05 | 1.11 | 0.927 | 0.864 | 0.789 | 1.19 | 0.917
18 | Clc1ccc(C(c2ccc(Cl)cc2)C(Cl)(Cl)Cl)cc1 | 0.999 | 0.972 | 0.973 | 1.02 | 0.353 (active) | 0.211 (active) | 0.316 (active) | 0.976 | 0.983
19 | CCOCN(C(=O)CCl)c1c(C)cccc1CC | 0.953 | 0.938 | 0.964 | 1.02 | 0.999 | 0.858 | 1.02 | 0.952 | 0.921
20 | CC1(C)CON(Cc2ccccc2Cl)C1=O | 0.978 | 0.966 | 1.01 | 1 | 0.963 | 0.879 | 1.08 | 0.973 | 0.946
21 | CCC(C)c1ccccc1OC(=O)NC (stereo not drawn) | 1 | 0.975 | 0.991 | 1.06 | 0.921 | 1.08 | 1.08 | 1.06 | 1.07
22 | N#CCNC(=O)c1cnccc1C(F)(F)F | 1.01 | 0.97 | 1.03 | 0.992 | 0.965 | 0.882 | 0.96 | 0.954 | 0.919
23 | Cc1cccc2sc3nncn3c12 | 0.985 | 0.988 | 1 | 0.915 | 0.993 | 0.932 | 1.01 | 0.917 | 0.96
24 | N#Cc1nn(-c2c(Cl)cc(C(F)(F)F)cc2Cl)c(N)c1[S+]([O-])C(F)(F)F (stereo not drawn) | 0.981 | 0.935 | 1 | 1.01 | 0.911 | 0.914 | 0.853 | 1.07 | 1.06
25 | COc1cc(C)c(C(=O)c2c(OC)ccc(Br)c2C)c(OC)c1OC | 1.07 | 1.03 | 1.1 | 1.04 | 1.15 | 0.768 | 0.949 | 1.1 | 1.05
26 | CCOP(=S)(OCC)Oc1cc(C)nc(C(C)C)n1 | 0.987 | 0.964 | 0.98 | 1.16 | 0.981 | 0.834 | 0.888 | 0.904 | 0.958
27 | N#CC(CCc1ccc(Cl)cc1)(Cn1cncn1)c1ccccc1 (stereo not drawn) | 0.938 | 0.936 | 1.01 | 0.968 | 0.81 | 0.555 (active) | 0.666 (active) | 0.946 | 0.958
